Test results taken from PubChem BioAssay.
Active and inactive are the calls of the source. Unless noted, how the calls were made is not given here.

How the values were obtained:
[1] = anti-His antibody binders, primary screen, artefact control for SMM control protein annotation, biochemical, small-molecule microarray, 635 nm fluorescence (AID 1128); conditions: anti-His Alexa647 antibody binding, higher = more signal;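 further: score merges feature fluorescence with signal-to-noise for each printed compound spot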
[2] = tested on: Human papillomavirus type 1a E7 protein (residues 1-88); experiment: HPV1a E7 small-molecule binders, primary screen, biochemical, small-molecule microarray, residues 1-88, 635 nm (AID 1129); conditions: small-molecule microarray binding, fluorescence 635 nm; higher = more signal
[3] = target: Focal adhesion kinase 1 (Homo sapiens) (UniProt Q05397); experiment: small-molecule microarray binders of FAK, primary screen, biochemical, 635/667 nm fluorescence, BSA, DTT (AID 1130); conditions: PTK2 binding, 635 nm fluorescence, higher = more signal;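 further: composite of spot emission at 667 nm and signal to noise over triplicate slides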
[4] = tested on: Fibrinogen (Alexa647-labelled); experiment: fibrinogen binders on compound microarrays, profiling panel, artefact control for SMM control-protein annotation, biochemical, small-molecule microarray, 635/667 nm fluorescence (AID 1131); conditions: fibrinogen-A647 binding fluorescence, higher = more signal;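 further: z-score merges 667 nm fluorescence with per-spot signal-to-noise over triplicate slides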
[5] = target: Follistatin (Homo sapiens) (UniProt P19883); experiment: follistatin binders on small-molecule microarrays, primary screen, biochemical, small-molecule microarray, 635/667 nm fluorescence (AID 1132); conditions: FST binding, 635 nm fluorescence, higher = more signal
[6] = target: Fibroblast growth factor 2 (Homo sapiens) (UniProt P09038); experiment: FGF2 binders on small-molecule microarrays, primary screen, biochemical, small-molecule microarray, 635/667 nm fluorescence (AID 1133); conditions: small-molecule microarray binding, FGF2, fluorescence 635/667; higher = more signal
[7] = mitochondrial membrane potential change in A549 cells, profiling panel, cell-based, JC-1 fluorescence, basal, 24 h, 100 nL (AID 1138); conditions: higher = more signal;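 further: A549 lung adenocarcinoma cells under basal conditions with no added stimulus; test concentration not given here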
Lefty1 = Lefty1 binders on small-molecule microarrays, primary screen, biochemical, small-molecule microarray, 635/667 nm fluorescence (AID 1139); conditions: small-molecule microarray binding, fluorescence 635/667; higher = more signal
[8] = tested on: wheat germ agglutinin (Triticum aestivum), Alexa647-labelled; experiment: wheat germ agglutinin binders on compound microarrays, profiling panel, artefact control for SMM control-protein annotation, biochemical, small-molecule microarray, 635/667 nm fluorescence (AID 1140); conditions: WGA-A647 binding, 635 nm fluorescence, higher = more signal;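 further: score merges 667 nm feature emission with signal to noise over triplicate slides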
[9] = target: Luciferin 4-monooxygenase (Photinus pyralis) (UniProt P08659); experiment: firefly luciferase enzyme inhibitors, primary screen, biochemical, luminescence, purified enzyme, 2006 set (AID 1141); conditions: SteadyGlo luminescence, 30 min, higher = more signal, called active from +8 up or from −8 down;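 further: cell-free assay with purified firefly luciferase at 100 ng per well in PBS; test concentration not given here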
[10] = tested on: Wnt5a (protein binding on small-molecule microarray); experiment: Wnt5a binders on small-molecule microarray, primary screen, biophysical, 635/667 nm fluorescence (AID 1142); conditions: 635 nm fluorescence, higher = more signal;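 further: fluorescence read at 667 nm with signal to noise per printed feature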
[11] = cell viability in Huh7 cells, primary screen, cytotoxicity control for HCV replication inhibitor project, CellTiter-Glo luminescence, basal, 48 h (AID 1143); conditions: Huh7 HCV replicon, higher = more signal, called active from +8 up or from −8 down;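 further: Huh7 hepatoma cells carrying a hepatitis C replication reporter with no stimulus; test concentration not given here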
[12] = P. aeruginosa biofilm formation inhibitors, primary screen, PAO1 strain, BacTiter-Glo luminescence, LB-PBS (AID 1144); conditions: 12 h, higher = more signal
[13] = CREB reporter modulators without forskolin, primary screen, cell-based, PC12, CRE-LacZ reporter, unstimulated (AID 1145); conditions: no forskolin, luminescence, 4.5 h, higher = more signal, called active from +8 up or from −8 down
[14] = CREB reporter modulators under forskolin, primary screen, cell-based, PC12, CRE-LacZ reporter, forskolin-stimulated (AID 1146); conditions: luminescence, 4.5 h, higher = more signal, called active from +8 up or from −8 down;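 further: PC12 cells with 6xCRE LacZ reporter stimulated by forskolin 10 µM; beta-galactosidase reporter signal reflecting CREB driven transcription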
[15] = target: Streptavidin (Streptomyces avidinii) (UniProt P22629); experiment: streptavidin binders on small-molecule microarray, primary screen, artefact control for SMM compound annotation, biophysical, 635/667 nm fluorescence (AID 1147); conditions: streptavidin binding, higher = more signal;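 further: signal reflects streptavidin binding to arrayed compounds as a control protein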
[16] = small-molecule binders of probe aInhba, primary screen, biochemical, small-molecule microarray, 635/667 nm fluorescence (AID 1148); conditions: higher = more signal;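 further: score merges 667nm spot fluorescence with signal-to-noise for antibody binding to printed compounds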
Torsin-1A (Homo sapiens) [17] = target: Torsin-1A (Homo sapiens) (UniProt O14656); experiment: torsin A binders from cell lysate, primary screen, small-molecule microarray, wild-type, 635/667 nm (AID 1149); conditions: COS7 hTOR1A-WT lysate, 635 nm fluorescence, higher = more signal
Torsin-1A (Homo sapiens) [18] = target: Torsin-1A (Homo sapiens) (UniProt O14656); experiment: small-molecule binders of mutant TOR1A in lysate, primary screen, cell lysate, small-molecule microarray, COS7 lysate, 635/667 nm fluorescence (AID 1150); conditions: COS7 hTOR1A mutant lysate, 635 nm fluorescence, higher = more signal;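 further: score pools 667 nm emission and signal to noise measuring lysate protein binding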
[19] = tested on: Sonic hedgehog protein (Shh); experiment: small-molecule binders of Shh protein, primary screen, biochemical, small-molecule microarray, 635/667 nm fluorescence (AID 1151); conditions: small-molecule microarray binding, 635 nm fluorescence; higher = more signal;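 further: Shh protein binding to compounds spotted on small-molecule microarray slides; score combines spot fluorescence intensity with signal-to-noise across triplicate slides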

Sequence of Fibroblast growth factor 2 (Homo sapiens) (P09038 whole entry, looked up): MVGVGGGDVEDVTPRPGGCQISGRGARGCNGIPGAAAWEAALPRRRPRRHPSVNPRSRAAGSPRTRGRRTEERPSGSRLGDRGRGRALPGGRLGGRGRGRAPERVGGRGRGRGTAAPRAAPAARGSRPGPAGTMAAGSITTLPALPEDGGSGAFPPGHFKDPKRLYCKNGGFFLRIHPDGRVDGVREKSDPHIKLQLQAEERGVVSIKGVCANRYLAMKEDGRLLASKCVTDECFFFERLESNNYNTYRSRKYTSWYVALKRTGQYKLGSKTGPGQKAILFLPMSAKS
Sequence of Focal adhesion kinase 1 (Homo sapiens) (Q05397 whole entry, looked up): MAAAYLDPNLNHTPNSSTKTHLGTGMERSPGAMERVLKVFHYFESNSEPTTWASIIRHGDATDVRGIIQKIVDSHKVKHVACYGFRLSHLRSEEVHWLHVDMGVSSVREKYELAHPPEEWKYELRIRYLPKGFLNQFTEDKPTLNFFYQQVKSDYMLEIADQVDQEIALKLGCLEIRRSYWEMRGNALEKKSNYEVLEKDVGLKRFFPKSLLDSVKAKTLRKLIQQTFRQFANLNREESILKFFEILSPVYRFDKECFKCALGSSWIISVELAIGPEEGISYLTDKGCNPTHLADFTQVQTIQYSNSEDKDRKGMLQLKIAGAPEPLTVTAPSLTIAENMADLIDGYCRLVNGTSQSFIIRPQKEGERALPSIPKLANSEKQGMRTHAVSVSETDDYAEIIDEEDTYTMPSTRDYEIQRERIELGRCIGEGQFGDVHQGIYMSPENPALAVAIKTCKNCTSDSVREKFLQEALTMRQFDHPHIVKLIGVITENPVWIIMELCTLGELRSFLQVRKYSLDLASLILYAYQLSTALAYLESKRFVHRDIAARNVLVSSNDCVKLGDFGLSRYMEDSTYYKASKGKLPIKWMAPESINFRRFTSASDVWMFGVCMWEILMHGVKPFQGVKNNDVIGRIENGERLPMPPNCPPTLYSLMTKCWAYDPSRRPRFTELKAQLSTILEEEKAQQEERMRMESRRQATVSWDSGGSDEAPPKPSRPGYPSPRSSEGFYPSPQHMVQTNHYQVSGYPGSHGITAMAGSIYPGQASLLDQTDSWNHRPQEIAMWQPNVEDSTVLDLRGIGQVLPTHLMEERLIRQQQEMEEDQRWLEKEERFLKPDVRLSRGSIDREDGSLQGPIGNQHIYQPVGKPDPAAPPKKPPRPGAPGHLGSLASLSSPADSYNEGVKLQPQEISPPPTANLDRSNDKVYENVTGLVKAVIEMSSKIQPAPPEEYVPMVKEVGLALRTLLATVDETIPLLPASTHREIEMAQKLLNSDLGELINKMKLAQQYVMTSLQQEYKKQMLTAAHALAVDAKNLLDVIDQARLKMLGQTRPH
Sequence of Follistatin (Homo sapiens) (P19883 whole entry, looked up): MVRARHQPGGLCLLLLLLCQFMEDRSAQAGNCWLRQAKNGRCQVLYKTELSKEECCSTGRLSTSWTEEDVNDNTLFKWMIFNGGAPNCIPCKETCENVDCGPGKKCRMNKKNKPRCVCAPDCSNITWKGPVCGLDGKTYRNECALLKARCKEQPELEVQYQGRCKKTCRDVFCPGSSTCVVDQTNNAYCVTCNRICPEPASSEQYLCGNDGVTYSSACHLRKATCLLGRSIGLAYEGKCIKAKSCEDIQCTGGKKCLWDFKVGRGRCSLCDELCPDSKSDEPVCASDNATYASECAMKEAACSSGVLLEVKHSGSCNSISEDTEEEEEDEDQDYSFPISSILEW
Sequence of Torsin-1A (Homo sapiens) (O14656 whole entry, looked up): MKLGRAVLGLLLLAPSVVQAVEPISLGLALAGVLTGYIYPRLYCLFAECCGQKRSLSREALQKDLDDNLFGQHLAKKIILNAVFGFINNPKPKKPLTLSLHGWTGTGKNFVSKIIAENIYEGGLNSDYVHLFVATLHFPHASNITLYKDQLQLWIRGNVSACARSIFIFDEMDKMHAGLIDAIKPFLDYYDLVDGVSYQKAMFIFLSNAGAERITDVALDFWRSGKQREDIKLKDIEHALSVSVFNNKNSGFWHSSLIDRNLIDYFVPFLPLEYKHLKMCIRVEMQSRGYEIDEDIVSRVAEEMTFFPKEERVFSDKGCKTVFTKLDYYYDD
Sequence of Streptavidin (Streptomyces avidinii) (P22629 whole entry, looked up): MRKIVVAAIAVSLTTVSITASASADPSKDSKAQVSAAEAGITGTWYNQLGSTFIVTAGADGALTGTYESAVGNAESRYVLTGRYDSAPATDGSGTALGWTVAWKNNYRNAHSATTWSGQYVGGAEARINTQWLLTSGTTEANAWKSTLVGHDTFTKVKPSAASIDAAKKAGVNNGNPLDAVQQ
Sequence of Luciferin 4-monooxygenase (Photinus pyralis) (P08659 whole entry, looked up): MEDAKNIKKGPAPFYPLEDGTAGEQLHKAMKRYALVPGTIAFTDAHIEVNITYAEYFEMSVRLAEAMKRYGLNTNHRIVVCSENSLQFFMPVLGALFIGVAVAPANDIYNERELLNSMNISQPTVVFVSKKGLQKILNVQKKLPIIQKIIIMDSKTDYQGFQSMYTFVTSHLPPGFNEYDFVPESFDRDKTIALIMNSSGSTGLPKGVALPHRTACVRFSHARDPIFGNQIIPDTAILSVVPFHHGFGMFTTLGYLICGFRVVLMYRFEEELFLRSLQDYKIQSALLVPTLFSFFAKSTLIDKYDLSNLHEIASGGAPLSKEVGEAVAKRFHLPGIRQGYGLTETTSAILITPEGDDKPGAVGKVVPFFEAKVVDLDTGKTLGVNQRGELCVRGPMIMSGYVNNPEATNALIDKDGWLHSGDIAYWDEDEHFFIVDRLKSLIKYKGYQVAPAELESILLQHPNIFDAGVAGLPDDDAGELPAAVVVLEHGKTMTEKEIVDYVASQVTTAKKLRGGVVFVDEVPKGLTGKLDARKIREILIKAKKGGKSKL

SMILES | composite z-score [1] | composite z-score [2] | composite z-score [3] | composite z-score [4] | composite z-score [5] | composite z-score [6] | z-score [7] | composite z-score (Lefty1) | composite z-score [8] | z-score [9] | composite z-score [10] | z-score [11] | z-score [12] | z-score [13] | z-score [14] | composite z-score [15] | composite z-score [16] | composite z-score (Torsin-1A (Homo sapiens) [17]) | composite z-score (Torsin-1A (Homo sapiens) [18]) | composite z-score [19]
COCC1=C([C@H](O)CCc2ccccc2)[C@H](CO)[C@@H]2C(=O)N(C)C(=O)[C@@H]2C1 | -0.0971 | -0.204 | 0.0647 | -0.114 | 0.191 | 0.584 | 0.982 | 0.388 | -0.368 | -1.08 (inactive) | -0.147 | -0.398 (inactive) | -0.668 (inactive) | 0.496 (inactive) | -1.67 (inactive) | -0.11 | -0.0313 | 0.389 | 0.414 | 0.552
C=CCOc1ccc([C@@H]2CC=C(C(=O)OCC)[C@H](c3cccc(Br)c3)N2S(=O)(=O)c2ccc(C)cc2)cc1 | -0.296 | 0.0511 | -0.209 | -0.161 | 0.199 | -0.0901 | 3.89 | -0.109 | 0.268 | 0.594 (inactive) | 0.141 | -4.43 (inactive) | 0.681 (inactive) | -0.424 (inactive) | 0.165 (inactive) | 0.414 | -0.0831 | 0.0699 | 0.307 | 0.0537
OCCCC1=CC(c2cccs2)N(Cc2cccc(OC(F)(F)F)c2)CC1 (stereo not given) | 0.357 | -0.138 | 0.316 | -1.42 | -0.17 | -0.546 | 0.593 | 0.226 | 0.771 | -0.605 (inactive) | -0.335 | -1.06 (inactive) | 0.839 (inactive) | 0.593 (inactive) | -0.368 (inactive) | -0.889 | -0.179 | 0.331 | -0.632 | 0.243
COC(=O)[C@@]1(Cc2ccccc2)[C@H]2c3cc(C(=O)N4CCCC4)n(Cc4ccc(OC(F)(F)F)cc4)c3C[C@H]2CN1C(=O)c1ccccc1 | 1.52 | 1.24 | 0.653 | 0.892 | 0.575 | -0.65 | 0.989 | -0.577 | 1.16 | 1 (inactive) | 1.01 | -2.44 (inactive) | 0.0853 (inactive) | 2.49 (inactive) | 2.25 (inactive) | 1.64 | 1.08 | -0.429 | 0.969 | -1.44
COCCOC(=O)N1C(=O)[C@@]2(c3cc(C#CCCO)ccc31)[C@H](C(=O)N1CCc3cc(OC)c(OC)cc3C1)[C@H]1C(=O)O[C@H](c3ccccc3)[C@H](c3ccccc3)N1[C@@H]2c1ccc(OCCO)cc1 | 0.768 | 1.08 | 0.148 | 0.786 | 1.27 | 1.29 | -0.236 | 1.11 | 0.774 | -2.83 (inactive) | 0.667 | -2.99 (inactive) | -1.11 (inactive) | 0.362 (inactive) | -1.27 (inactive) | 0.675 | 0.077 | 0.284 | 0.89 | 2.13
C[N+](C)(C)CCCCCCNC(=O)[C@@H]1C[C@@H]2C(=O)NCC(=O)N2[C@@H]1c1ccc(O)cc1 | 0.946 | 1.05 | -0.0272 | 0.49 | 1.41 | 1.31 | -0.779 | 1.53 | 0.01 | 0.584 (inactive) | 0.0508 | -0.0464 (inactive) | -0.404 (inactive) | -0.532 (inactive) | -0.828 (inactive) | 1.44 | -0.0933 | 0.319 | 0.523 | 2.16
CCCCCCC#C[Si](O[C@H](c1ccccc1)c1cn(Cc2cccc(Cl)c2)nn1)(C(C)C)C(C)C | 1.16 | 0.696 | 0.035 | 0.201 | 0.363 | 0.142 | 1.4 | 0.234 | 0.403 | 0.163 (inactive) | -0.14 | -0.736 (inactive) | -0.628 (inactive) | -1.12 (inactive) | -0.687 (inactive) | 0.967 | 0.0367 | 0.317 | 0.213 | 0.179
[N-]=[N+]=NCc1ccccc1[C@H]1OC(c2ccc(OCCCO)cc2)=N[C@@]1(Cc1ccccc1N=[N+]=[N-])C(=O)N1CCCCC1 | 2.35 | 1.23 | 0.529 | 0.974 | 1.34 | 1.56 | 2.16 | 0.68 | 0.681 | -1.9 (inactive) | 0.163 | -3.39 (inactive) | -0.567 (inactive) | 0.236 (inactive) | -1.04 (inactive) | 1.31 | 0.277 | 0.84 | 0.89 | 0.419
O=C1O[C@H](c2ccccc2)[C@H](c2ccccc2)N2[C@H]1[C@@H](C(=O)NC[C@H](O)c1ccccc1)[C@]1(C(=O)Nc3ccccc31)[C@H]2c1ccccc1OCCO | 2.24 | 1.22 | 0.271 | 0.916 | 0.455 | 0.538 | -0.789 | 0.799 | 0.356 | -11 (active) | -0.0435 | -6.33 (inactive) | -0.908 (inactive) | -0.581 (inactive) | -0.563 (inactive) | -0.164 | 0.0841 | 0.735 | 1.18 | 1.29
C=C(COC)C(=O)CC[C@H](OC(=O)c1ccccc1-c1ccccc1C(=O)O)c1ccc(OCCO)cc1 | 2.56 | 1.08 | 0.033 | 0.879 | 1.42 | 1.35 | -0.66 | 1.59 | 0.564 | -2.22 (inactive) | 0.314 | -0.0319 (inactive) | -0.623 (inactive) | 2.19 (inactive) | -0.42 (inactive) | -0.237 | 0.0906 | 2.29 | 0.383 | 1.81
